The record followed here is PubChem BioAssay (NCI).

SMILES strings stand for the structures. Compounds without any hit were thinned out: in the full panel of roughly 83,000, 20% have a hit.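 Cells were grown in 96-well plates and exposed to the test compound at a single concentration for 48 hours; results are reported as percent growth, with values below 10 considered active.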 Values without a mark were called inactive. Calls of active or inactive are those of the source.

In the test the test system is HL-60(TB) leukemia. The test can be described thus: NCI-60 one-dose screen, 48 h (100 = growth as untreated, 0 = no growth, -100 = all killed). To be noted: 10 µM unless noted.
In the case of `CC(=O)N1N=C(c2ccc3c(c2)OCO3)CC1c1c(C)nn(-c2ccccc2)c1N(C)Cc1ccccc1` (stereo not given), the growth was 85.6%. In the case of `CCCCCC[C@@H](O)C/C=C\CCCCCCCC(=O)OCCOC` it was 156%; in that of `CC1(C)[C@@H](O[C@@H]2OC[C@@H](O[C@@H]3O[C@H](CO)[C@@H](O)[C@H](O)[C@H]3O[C@@H]3OC[C@@H](O)[C@H](O)[C@H]3O)[C@H](O)[C@H]2O[C@@H]2O[C@H](CO)[C@@H](O)[C@H](O)[C@H]2O)CC[C@]2(C)[C@H]3CC[C@]45OC[C@@]6(CC[C@](C)(C=O)C[C@H]64)[C@H](O)C[C@@]5(C)[C@]3(C)CC[C@@H]12`, -58.6% (active); in that of `O=C(OCc1ccc2c(Cl)cc(Cl)c(O)c2n1)N1CCN(C(=O)c2cc3ccccc3[nH]2)CC1`, 31%. Next, `CCOC(=O)c1cc(/C=C/c2cccc(Cl)c2)on1`: 74.9%; `Cc1ccc(-c2c(Br)c(OC(=O)CO[C@@H]3C[C@H](C)CC[C@H]3C(C)C)c(-c3ccc(C)cc3C)c(Br)c2OC(=O)CO[C@H]2C[C@@H](C)CC[C@@H]2C(C)C)c(C)c1`: 101%. For the compound `COC(=O)[C@H]1CCCN1C(=O)[C@H]1CCCN1C(=O)[C@H](Cc1c[nH]c2ccccc12)NC(=S)Nc1cc(C(F)(F)F)cc(C(F)(F)F)c1`, the growth is 53.4%. As to `CN(C)CCCN1c2nc3ccccc3cc2Sc2cc3ccccc3nc21`, the growth is 43.9%.

Consider `Nc1ncnc2c1c(C(F)(F)F)cn2[C@@H]1O[C@H](CO)[C@@H](O)[C@H]1O`, for which the growth is -26.1% (active). For `C=CCOc1ccc2c(C)cc(=O)oc2c1`, the growth was 118%.

As to `Clc1ccc2c(c1)N(C1CCCN(Cc3ccccc3)C1)c1ccccc1S2` (stereo not given), the growth is 28.5%. Take `Cc1cc(N(CCCNc2ccnc3cc(Cl)ccc23)Cc2ccccn2)nc(N2CCOCC2)n1`: the growth is 102%. In the case of `COc1ccc(C2C(c3ccccc3)C(=O)N2c2cc(OC)c(OC)c(OC)c2)cc1I` (stereo not given) it was -31.6% (active); in that of `NC1=NC(c2ccc(Cl)cc2)C2=C(N1)/C(=C/c1ccc(Cl)cc1)CCC2` (stereo not given), 64.8%. For `Cc1cccc(Cc2cnc(NC(=O)CCc3ccc(C)o3)s2)c1`, the growth was -41.5% (active).

For the compound `OC(CNC1CCCCC1)Cn1c2ccc(I)cc2c2cc(I)ccc21` (stereo not given), the growth was 93.7%. Regarding `Nc1cc(-c2ccncc2)c[nH]c1=O`, the growth is 87.6%.

For `COC(=O)c1nc(-c2ccc(C)cc2)oc1S(=O)(=O)c1ccc(Cl)cc1`, the growth is 51.8%. `N#Cc1c(-c2ccccc2)nc2c(c(-c3ccccc3)nn2-c2ccccc2)c1-c1ccc(N2CCOCC2)cc1`: the growth is 65.4%. On to `Cc1ccc(CCC(=O)Nc2ncc(Cc3cc(Cl)ccc3Cl)s2)o1`, for which the growth is -40.4% (active). As to `Cc1ccc(C(=O)N/N=C/c2ccc3c(c2)OCO3)cc1`, the growth was 90.4%.

Consider `CCN1C(=O)N(CC)C2C1NN=c1s/c(=C\c3ccccc3Br)c(=O)n12` (stereo not given), for which the growth was -40.7% (active). For the compound `CC1(O)CCC(Nc2cc(-c3ccc(C(F)(F)F)cc3)c(C#N)c3nc4ccccc4n23)CC1` (stereo not given), the growth was 63%. In the case of `COc1cc(CO)cc2cc3ccccc3nc12`, the growth is 101%. As to `Cn1c(COC(=O)NCCN2CCOCC2)nc2c(N3CCOCC3)nc(-c3ccccc3)nc21`, the growth was -52.8% (active). On to `O=C(O)c1cn(C2CC2)c2cc(N3CCN(Cc4nc5c(cnn5-c5ccc([N+](=O)[O-])cc5)c(=O)[nH]4)CC3)c(F)cc2c1=O`, for which the growth was 92.8%. As to `CCOC(=O)Cn1c(C)c(/C=N/NC(=O)c2cc3c(ccc4ccccc43)o2)c2ccccc21`, the growth is 0.68% (active). Next, `COc1cc(N=Nc2ccc(O)c3ncccc23)c2ncccc2c1`: -14.1% (active); `COc1ccc(-c2nn(-c3cccc(NC(=O)c4cc(C(F)(F)F)cc(C(F)(F)F)c4)c3)cc2-c2ccncc2)cc1Cl`: 88.9%. As for `Nc1c(C(=O)Nc2cccc3cnccc23)sc2nc3c(cc12)CN(Cc1ccccc1)CC3`, the growth was 101%. Regarding `Clc1ccccc1-c1cnn2cc(-c3ccccc3)cnc12`, the growth was 96.2%.

Take `O=C1c2ccccc2C2(c3ccc(O)cc3)c3ccccc3Oc3cccc1c32` (stereo not given): the growth is 1.45% (active).

Consider `NC(N)=N/N=C\c1ccc(OCc2ccccc2)cc1`, for which the growth was 43.1%. Consider `COc1ccc(Oc2ccc(/C=C/C(=O)c3ccc(OC)c(OC)c3)cc2)cc1`, for which the growth was -61.4% (active). Consider `FC(F)(F)c1cccc(Nc2nc(-c3ccccc3)nc3ncccc23)c1`, for which the growth was -57.8% (active). As for `CCCc1n(Cc2ccc3ccccc3n2)cc[n+]1Cc1ccc2ccccc2c1`, the growth was -53.7% (active). Take `Oc1ccc(C2OCCO2)c2cccnc12`: the growth was 15.8%. With `CC(=O)n1c(/C(C#N)=C/c2ccc(N(C)C)cc2)cc2ccccc21`, the growth is 10.5%. In the case of `CCOC(=O)n1cc(-c2nonc2-c2cn(C)c3ncccc23)c2ccccc21` it was 84.7%. As to `CN(Cc1cnc2nc(N)nc(N)c2n1)c1ccc(C(=O)NC(CCC(=O)O)C(=O)O)cc1` (stereo not given), the growth is 29.5%.
